Data: ChEMBL document CHEMBL4296182, “CO-ADD screening of NIH NCI Diversity Set V”
For part of these data: Measured potencies and affinities stand elsewhere.

Legend:
Staphylococcus aureus = test: Antibacterial activity against Staphylococcus aureus MRSA ATCC 43300 (CO-ADD:GP_020); MIC in CAMBH media using NBS plates, by Resazurin F(560/590); format: functional; details: Concentration 20 uM, ASSAY_TEST Inhibition of Bacterial Growth, detection method Resazurin, Fluorescence (ex560/em590), MEDIA CAMHB, plate type 384well, CORNING #3640, time 18 hr
Acinetobacter baumannii = test: Antibacterial activity against Acinetobacter baumannii ATCC 19606 (CO-ADD:GN_034); MIC in CAMBH media using NBS plates, by Resazurin F(560/590); format: functional; details: Concentration 20 uM, ASSAY_TEST Inhibition of Bacterial Growth, detection method Resazurin, Fluorescence (ex560/em590), MEDIA CAMHB, plate type 384well, CORNING #3640, time 18 hr
Escherichia coli = test: Antibacterial activity against Escherichia coli ATCC 25922 (CO-ADD:GN_001); MIC in CAMBH media using NBS plates, by Resazurin F(560/590); format: functional; details: Concentration 20 uM, ASSAY_TEST Inhibition of Bacterial Growth, detection method Resazurin, Fluorescence (ex560/em590), MEDIA CAMHB, plate type 384well, CORNING #3640, time 18 hr
Klebsiella pneumoniae = details: Concentration 20 uM; ASSAY_TEST Inhibition of Bacterial Growth; detection method Absorption (OD600); MEDIA CAMHB; plate type 384well; NBS; CORNING #3640; time 18 hr
Candida albicans = details: 20 µM
Cryptococcus neoformans = details: Concentration 20 uM; ASSAY_TEST Inhibition of Fungal Growth; detection method Resazurin; Absorption (OD600-OD570); plate type 384well; NBS; CORNING #3640

| Compound | Inhibition (Staphylococcus aureus) [%] | Inhibition (Acinetobacter baumannii) [%] | Inhibition (Escherichia coli) [%] | Inhibition (Klebsiella pneumoniae) [%] | Inhibition (Candida albicans) [%] | Inhibition (Cryptococcus neoformans) [%] |
| --- | --- | --- | --- | --- | --- | --- |
| C[C@H]1CC[C@H]2NCCN[C@H]2C1 | 3.35 | -12.82 | 14.31 | 13.98 | 0.84 | -10.77 |
| Cc1nccc2c1[nH]c1cc(O)ccc12 | 18.39 | -8.06 | 7.41 | 20.45 | 2.57 | -8.88 |
| CN(C)C1CCc2[nH]c3c(F)cc(F)cc3c2C1 (centres undefined) [FLUCINDOLE] | 8.89 | 9.46 | 1.82 | 23.22 | 2.28 | -13.31 |
| CCOP(=O)(OCC)/C(C#N)=C/c1ccc(Br)cc1 | 9.27 | 13.14 | 8.82 | 9.61 | 2.02 | -11.15 |
| CN1C(=O)NC(=O)C(/N=N/c2ccc(Cl)cc2)C1=O (centres undefined) | 11.94 | 12.18 | 3.45 | 13.9 | 1.14 | -3.1 |
| O=P(Oc1ccccc1)(Oc1ccccc1)c1ccccc1 | 1.14 | -14.38 | 1.1 | 1.03 | 4.45 | -2.59 |
| COc1cc(OC)cc(C2(C#N)CCN(C)CC2)c1 | 3.06 | 10.25 | -15.21 | 17.67 | 8.63 | 25.01 |
| O=c1cccc2n1C[C@H]1C[C@@H]2CN2CCCC[C@@H]12 | 6.92 | -12.51 | 5.34 | 8.7 | -0.36 | -3.93 |
| O=[As](O)(O)c1ccc(/N=N/c2ccc(O)cc2)cc1 | -11.42 | -13.35 | 0.89 | 15.09 | 7.76 | -3.57 |
